Screening results from PubChem.
Epigenetic derep: epigenetic control regulation, reporter derepression; murine LDR cells, GFP reporter derepression, 30 h; Potency, µM (highest dose often 53.9 µM), without a hit: at the highest dose GFP activation, hits mostly activators; 280,000 compounds, 0.2% hits; AID 1865; further: potency means the concentration at half of the fitted maximal effect; % of control where 0% means no effect; nearly all actives have a fitted effect of over 60% in size
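Readout is the number of GFP-expressing murine LDR cells, counted by cytometry following washing. Cells were treated with compound for 30 h at 37 C; the stably integrated CMV-GFP locus is normally silent.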
D1 PAM: human D1 dopamine receptor positive modulation; HEK293 TREx D1 cells, calcium flux, dopamine EC20 potentiation; potentiation, % at 10 µM; 360,000 compounds, 0.036% hits; AID 504651; in the data active means potentiation above about 30%; further: 0% is about no effect
Target sequence (P21728 whole entry, looked up): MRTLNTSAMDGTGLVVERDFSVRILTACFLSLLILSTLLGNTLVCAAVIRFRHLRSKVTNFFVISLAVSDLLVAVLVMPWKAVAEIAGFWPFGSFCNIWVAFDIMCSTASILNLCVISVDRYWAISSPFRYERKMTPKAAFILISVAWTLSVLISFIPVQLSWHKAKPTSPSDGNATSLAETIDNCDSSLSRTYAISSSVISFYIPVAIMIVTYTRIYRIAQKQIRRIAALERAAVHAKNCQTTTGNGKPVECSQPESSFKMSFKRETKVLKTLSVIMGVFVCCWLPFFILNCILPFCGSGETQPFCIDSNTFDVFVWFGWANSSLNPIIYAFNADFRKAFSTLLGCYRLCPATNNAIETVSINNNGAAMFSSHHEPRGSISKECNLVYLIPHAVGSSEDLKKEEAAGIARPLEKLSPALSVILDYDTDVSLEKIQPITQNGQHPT
D1 ag: human D1 receptor agonism. AID 504660. HEK293 T-REx D1 cells, calcium flux, agonist mode. 360,000 compounds, 1% hits. P21728. activation, % at 2 µM; in the data active means activation above about 30%; further: 0% is about no effect
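Inducible HEK293 T-REx D1 cells, force-coupled to calcium signalling, were plated at 4000 cells/well with tetracycline and held overnight at 30 C. After no-wash calcium dye loading, compound-evoked calcium rise over 180 s flagged agonists.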
D1 antag: blocks dopamine activation of the human D1 receptor; 360,000 compounds, 3.2% hits; activity change, negative = inhibition, % at 10 µM; AID 504652; P21728; HEK293 TREx D1 cells, calcium flux, dopamine EC80; hits give low values; in the data active means activity change below about -30%; further: on the % scale 0 is the no-effect control and ±100 the full control effect
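Calcium flux readout: force-coupled, inducible Hek293 Trex D1 line, cells induced overnight at 30 C with tetracycline, dye-loaded 30–90 min at RT. Antagonism scored against EC80 dopamine challenge given 180 s after compound.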
TRHR enhancer-1: allosteric enhancers of human TRH receptor | P34981 | TRHR cells, fluo-8 calcium fluorescence, EC20 TRH enhancement | enhancement, % at 2 µM | 360,000 compounds, 0.66% hits | AID 493056; in the data active means enhancement above about 30%; further: 0% is about no effect
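TRHR-expressing cells loaded with fluo-8 calcium dye were read kinetically (ex 480/em 530) during compound addition, then stimulated with an EC20 of TRH (10 nM final). Enhancement of the Gq-mediated intracellular calcium response was scored.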
TRHR agonist-1: activates the human TRH receptor | P34981 | TRHR cells, calcium flux fluo-8, FDSS agonist mode | activation, % at 2 µM | 360,000 compounds, 0.18% hits; in the data active means activation above about 30%; further: 0% is about no effect
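Read-out: compound-evoked intracellular calcium rise in TRHR cells, fluo-8 dye, kinetic FDSS fluorescence at 1 s/cycle following a 10-cycle baseline. Cells cultured overnight before dye loading (30 min–1.5 h, RT).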
TRHR enhancer-2: human TRH receptor allosteric enhancement confirmation; shares compounds with TRHR enhancer-1; TRH receptor cell assay, enhancer confirmation qHTS; activity change, negative = inhibition, % at 46.1 µM; 970 tested, under 10 active; AID 493076;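 further: compound effect scored on response to added TRH at EC20 of 10 nM; 0% is about no effect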
TRHR agonist-2: human TRH receptor agonism confirmation; Potency, µM (highest dose often 46.1 µM), without a hit: at the top dose activation, most hits filed as activators; shares compounds with TRHR enhancer-1; 970 compounds, 8% hits; TRHR-expressing cells, agonist activation read-out; further: potency means the concentration at half of the fitted maximal effect; 0% is about no effect; nearly all actives have a fitted effect of over 75% in size
Numbers without * were called inactive; ? = inconclusive; . = no result given; ! = not confirmed by another sample. In the library only some 4.6% were active in any assay of this set; here they are far more common. Unless noted, the call rests on the fitted dose curve; in most records, active means well fitted curve in the direction sought with a large enough effect; inconclusive means small, poorly fitted or top-dose-only effect, or another doubt; inactive means no such curve, though single readings can be large; an effect the other way counts as inactive or inconclusive.

SMILES	Epigenetic derep	D1 PAM	D1 ag	D1 antag	TRHR enhancer-1	TRHR agonist-1	TRHR enhancer-2	TRHR agonist-2
Cc1c(NC(=S)NC(=O)c2cccc3ccccc23)cccc1C(=O)O	.	-2	5	-5	65*	0	-5	-1%
N#Cc1ccc(-c2cccnc2)nc1SCC(=O)c1ccccc1	?	0	108*	-28	-3	38*	-5	5%
Cc1cc(Br)ccc1SCC(=O)OCC(=O)NC(C)c1ccccc1 (centres undefined)	-1%	-5	2	-2	-7	0	.	.
CCOC(=O)c1c(C)[nH]c(C)c1S(=O)(=O)NCC(=O)Nc1cc(C)ccc1OC	3%	-2	4	-7	-4	-1	.	.
CCOc1ccc(N2CC(NC(=O)C(=O)c3c[nH]c4ccccc34)CC2=O)cc1 (centres undefined)	0%	-2	-1	.	-3	0	.	.
O=C(Nc1cccc(Cl)c1N1CCOCC1)c1ccc([N+](=O)[O-])o1	0%	-5	-1	5	48*	0	8	4%
O=C(O)CCCC(=O)N1N=C(c2ccccc2)CC1c1ccc2nccnc2c1 (centres undefined)	0%	-1	3	6	46*	0	1	0%
CN(c1ccc(C(=O)N2CCN(c3ccc(F)cc3)CC2)cc1)S(C)(=O)=O	-1%	-5	-1	0	56*	1	-6	-1%
COc1ccc(-c2noc(N3CCC(C(=O)Nc4ccc(F)cc4F)CC3)n2)cc1	.	-10	8	0	14	-1	.	.
CN(C)c1ccc(/C=C/c2nc3ccccc3c(=O)[nH]2)cc1	.	-2	39*	-12	-2	59*	?	21µM*
COc1cc(C(=O)N/N=C/c2ccc(OC(=O)c3ccccc3Cl)cc2)ccc1O	.	-2	0	-8	53*	0	6	6%
Cc1onc(-c2ccccc2)c1C(=O)OCC(=O)Nc1ccccc1	.	1	5	-12	15	0	.	.
COc1ccc(C2/C(=C(\O)c3ccc4c(c3)OCCO4)C(=O)C(=O)N2c2nc(C)c(C(C)=O)s2)cc1 (centres undefined)	.	-7	2	-14	41*	0	2	2%
COc1ccc(C(=O)NC2CCCCCC2)cc1OC1CCN(C(C)=O)CC1	.	-8	2	-17	3	0	.	.
CCCn1c2ccccc2c2nnc(SC(CC)C(=O)Nc3sc4c(c3C#N)CCCC4)nc21 (centres undefined)	-1%	-3	-2	.	8	25	4	-1%
COc1ccc2c(CCNC(=O)Nc3ccccc3)c[nH]c2c1	2%	0	5	-19	-7	2	.	.
CN(CC(=O)NCc1ccc2c(c1)OCO2)S(=O)(=O)c1ccc(F)cc1	.	2	1	0	43*	0	8	-1%
Cc1cc(Br)ccc1NC(=O)CSc1c2c(nc3ccccc13)CCC2	0%	-1	-1	10	-9	0	.	.
O=C(Nc1ccc(F)c(F)c1)C1CCCN1S(=O)(=O)c1cccc2nsnc12 (centres undefined)	0%	3	0	-5	0	0	.	.
O=C(c1ccco1)N1CCCC(N2CCN(c3ccccc3F)CC2)C1 (centres undefined)	.	0	1	-9	-2	0	.	.
CCc1ccccc1NC(=O)CN(C)C(=O)Cn1ncc(Cl)c(Cl)c1=O	-1%	-5	2	-1	49*	0	-2	1%
CCOC(=O)c1ccccc1NC(=O)Cn1c2ncccc2c(=O)n1-c1ccccc1	13%	-4	4	10	4	0	.	.
O=C(Cn1ccn(-c2ccc(F)cc2)c(=O)c1=O)Nc1ccc(F)cc1	3%	-2	1	-6	-3	0	.	.
Fc1ccc(CNC(=S)Nc2cccc(C(F)(F)F)c2)cc1	-3%	-12	-1	-23	8	0	.	.
CC1CCCN(C(=O)N2c3ccccc3Sc3ccccc32)C1 (centres undefined)	-9%	-4	1	-3	-7	0	.	.
SMILES	Epigenetic derep	D1 PAM	D1 ag	D1 antag	TRHR enhancer-1	TRHR agonist-1	TRHR enhancer-2	TRHR agonist-2
CCN(CC)C(=O)Cn1c(=O)n(CCCCCC(=O)NCc2ccc3c(c2)OCO3)c(=O)c2sccc21	-2%	0	-3	-3	-7	0	.	.
COc1ccc(NC(=O)Cn2nnc(-c3ccccc3NS(=O)(=O)c3ccc(OC)cc3)n2)cc1	1%	-2	0	8	41*	0	5	0%
COc1cc(NC(=O)[C@@H](NC(=O)N2CCn3c2nc2ccccc23)C(C)C)cc(OC)c1	.	10	-1	22	43*	0	1	2%
COc1ccc(-c2cc(C(=O)Nc3cc(C)nn3-c3ccccc3)no2)cc1OC	0%	-2	0	-2	57*!	0	-7	2%
O=C(COc1ccccc1F)Nc1ccccc1OCc1cc(=O)n2ccccc2n1	-3%	-1	1	-30	-5	0	.	.
CNC(=O)CN(C)S(=O)(=O)c1ccc(OC)c(Cl)c1	0%	-2	0	3	75*	0	-4	-1%
CCCCCc1ccc(OCCCC[n+]2ccc(C)cc2)c(CCCCC)c1	-1%	20	202*	-12	-11	35*	-13	?
CCCCCc1c(C)nc(Nc2ccc(F)cc2)[nH]c1=O	1%	-7	21	-29	-8	5	.	.
O=C(NCc1cccs1)c1cccnc1C(=O)O	-1%	0	2	-8	7	51*	-2	-1%
O=C(NN=C1CCCC1)c1cc(Br)ccc1O	.	-5	12	-18	1	1	.	.
CCc1nn(CC(=O)NCc2ccc(OC)c(OC)c2)c(=O)c2cc3sc(C)cc3n12	1%	2	-1	8	-8	0	.	.
CC(NC(=O)c1cc(Br)cs1)C1CCCO1 (centres undefined)	.	0	-3	-12	52*	0	-4	-1%
CCOc1ccccc1NC(=O)C1CC(=O)n2ncnc2N1 (centres undefined)	-1%	0	3	5	48*	0	0	0%
O=C(Nc1cccc2ncccc12)c1ccco1	.	-7	5	4	51*	0	-6	1%
CC(C)CCNC(=O)c1cn(C)c2ccc(S(=O)(=O)N3CCOCC3)cc2c1=O	-1%	3	-1	-9	-2	1	.	.
CCN(CC)CCN(C(=O)c1ccc2c(c1)CCCC2)c1nc2c(C)cccc2s1	.	-1	4	22	1	38*	-8	0%
COc1ccccc1/C=C1\SC(=S)N(C(C(=O)O)c2ccccc2)C1=O (centres undefined)	-1%	0	0	-7	2	0	.	.
